AMA1 RON2 block: inhibitors of Plasmodium falciparum AMA1-RON2 interaction. 360,000 tested, 0.2% active. Potency, µM (top dose mostly 58.2 µM), for the others: at the top dose activity change, negative = inhibition, hits mostly inhibitors. AlphaScreen AMA1-biotinylated RON2 peptide binding. AID 720542;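 further: 0% = vehicle wells and -100% = peptide control; nearly all actives have a fitted effect of over 45% in size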
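AMA1 (3D7) with his tag at 25 nM final met compounds first, then biotinylated RON2 peptide at 25 nM; detection used donor plus acceptor beads, 10 µg/mL apiece, read by AlphaScreen after 30 min at room temperature.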
RE007 growth inh: less growth of the S. pombe RE007 Vpr strain | S. pombe RE007 Vpr strain, BacTiter-Glo ATP luminescence, 24 h | Potency, µM (titrated, usually from 92.2 µM), inactives show at the highest dose activity change, negative = less growth, usual class: inhibitors | 360,000 tested, 0.21% active | AID 651644; active means well fitted falling curve with a large enough effect; inconclusive means small, poorly fitted or top-dose-only effect; inactive means no such curve, though single readings can be large or run the other way; further: nearly all actives have a fitted effect of over 50% in size
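Fission yeast strain RE007, carrying one chromosomally integrated HIV-1 vpr copy, was seeded at OD 0.01 in PMG+AL medium with 23 nL pinned compound. After 24 h at 30 °C and 99% humidity, viability was read by BacTiter-Glo luminescence.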
TbPYK inhibitor: blocks Trypanosoma brucei pyruvate kinase; Q57TT1; 410,000 tested, 0.12% active; Potency, µM (titrated, usually from 76.8 µM), for inactives: at the top dose activity, negative = inhibition, actives largely listed as inhibitors; TbPYK enzyme, Kinase-Glo Plus ATP luminescence, 45 min; further: nearly all actives have a fitted effect of over 50% in size
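Luminescent Kinase-Glo Plus end-point after 45 min room-temperature reaction of T. brucei pyruvate kinase started with 130 uM ADP (final). Buffer TEA 50 mM pH 7.2 with KCl, MgCl2, BSA, Tween-20; titration-based qHTS with fitted concentration-effect curves.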
VACV Venus inh: vaccinia inhibition (Venus reporter). Vaccinia virus Venus reporter expression, fluorescence. 330,000 tested, 0.46% active. Potency, µM (top dose mostly 36.5 µM), for inactives: at the top dose activity change, negative = inhibition, most hits filed as inhibitors; calls by dose curve; tested in A549 cells; further: nearly all actives have a fitted effect of over 30% in size
VACV mCherry inh: vaccinia inhibition (mCherry reporter). Potency, µM (titrated, usually from 36.5 µM), for inactives: at the highest dose activity change, negative = inhibition, actives largely listed as inhibitors. AID 720579. Vaccinia virus mCherry reporter infection, fluorescence. 310,000 tested, 0.63% active; calls by dose curve; tested in A549 cells; further: nearly all actives have a fitted effect of over 35% in size
LmPK inhibitor: LmPK (Leishmania mexicana) enzyme inhibition. purified LmPK, Kinase-Glo ATP luminescence, 1 h. Potency, µM (top dose mostly 57.5 µM), for inactives: top-dose activity change, negative = inhibition, actives largely listed as inhibitors. 290,000 tested, 0.37% active. Q27686
Target sequence (Q27686 whole entry, looked up): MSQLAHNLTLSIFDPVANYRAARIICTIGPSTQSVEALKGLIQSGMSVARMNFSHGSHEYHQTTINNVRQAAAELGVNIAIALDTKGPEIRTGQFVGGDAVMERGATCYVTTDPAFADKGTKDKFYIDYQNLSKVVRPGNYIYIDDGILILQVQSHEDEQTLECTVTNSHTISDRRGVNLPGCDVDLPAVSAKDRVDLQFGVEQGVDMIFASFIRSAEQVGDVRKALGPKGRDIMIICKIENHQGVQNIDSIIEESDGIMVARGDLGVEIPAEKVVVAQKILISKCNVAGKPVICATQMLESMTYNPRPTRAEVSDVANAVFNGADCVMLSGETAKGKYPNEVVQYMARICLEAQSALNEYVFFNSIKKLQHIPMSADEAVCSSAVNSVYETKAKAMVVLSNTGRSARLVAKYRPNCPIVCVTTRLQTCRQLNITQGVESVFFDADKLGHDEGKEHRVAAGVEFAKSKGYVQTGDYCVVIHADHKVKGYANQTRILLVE
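Kinase-Glo luminescence read after 1 h RT reaction of 0.1 nM LmPK with 0.5 mM PEP and 0.1 mM ADP. Activity scaled between uninhibited and enzyme-free controls.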
* marks the source's active call; other numbers are inactive results; i = inactive; ? = inconclusive; . = no result given; ! = not confirmed by another sample; [ ] = another dose, or the depositor's remark. Rows were chosen to be rich in hits. Some 1.3% of all compounds tested hit in one or more screens of this group. Unless noted, the call rests on the fitted dose curve; in most records, active means well fitted curve in the direction sought with a large enough effect; inconclusive means small, poorly fitted or top-dose-only effect, or another doubt; inactive means no such curve, though single readings can be large; an effect the other way counts as inactive or inconclusive. Unless noted, on the % scale 0 is the no-effect control and ±100 the full control effect; potency means the concentration at half of the fitted maximal effect.

SMILES | AMA1 RON2 block | RE007 growth inh | TbPYK inhibitor | VACV Venus inh | VACV mCherry inh | LmPK inhibitor
C#CCSc1nnc(-c2ccc(O)cc2)o1 | -6% | -8% | -1% | -22% | -6% | -12%
O=C1c2ccccc2C(=O)C1c1ccc2ccccc2n1 | 2% | -13% | 1% | -9% | 16% | 14µM*
O=C1N[C@H](Cc2ccccc2)COC(=O)[C@H](Cc2ccc(F)cc2)CC/C=C/C[C@@H]1CC(=O)N(CCO)Cc1ccccc1 | -3% | 0% | -1% | ? | 28µM* | .
CCOc1ccc(CN(CCC#N)C(=S)NC(=O)c2ccccc2)cc1 | 77% | -4% | -26% | . | . | ?
O=C(N/N=C/c1ccccc1)c1ccco1 | 29% | -17% | -1% | -10% | -15% | ?
O=C(CCl)N1N=C(c2ccco2)CC1c1cccs1 (centres undefined) | 36% | -13% | -23% | ? | 8.9µM* | 9%
N#C/C(=C\c1cccc2ccccc12)c1nn(-c2ccccc2)c(N)c1C#N | -3% | 7% | 6% | -16% | -24% | .
Cc1ccc(NC(=O)c2ccc(CN3CCN(C)CC3)cc2)cc1Nc1nc(-c2cccnc2)cs1 | . | . | 0% | . | . | .
CCn1c(C)nc2cc(C(=O)NNC(=O)c3ccc(C)cc3)ccc21 | 1% | -19% | ? | . | . | .
COc1ccccc1C1CN(CC(=O)NCC2OCCc3ccccc32)Cc2ccccc2O1 (centres undefined) | . | . | . | -4% | -14% | .
Nc1ccc(C(=O)OCc2nc3cc4ccccc4cc3[nH]2)cc1 | 3% | -11% | -3% | 32% | 5µM* | 0%
COc1ccc(O)c(CN2CCC3(CCC(CNC(=O)C4CCCO4)O3)CC2)c1 (centres undefined) | . | . | . | 14% | -3% | .
Cc1cccc2nc(-c3ccccn3)c(Nc3ccccc3)n12 | . | . | -7% | ? | ? | .
Cc1ccc(/C=C2/NC(=O)N(c3ccccc3)C2=O)o1 | 34% | 63µM* | ? | . | . | 1%
Cn1c(=O)c(/C=C/c2ccccc2)nc2ccccc21 | 55% | . | -5% | -16% | i | -8%
CCSc1nnc(C(C)NC(=O)c2ccc(OC)cc2)n1C (centres undefined) | . | . | . | -5% | -5% | .
CCCc1cc(-c2n[nH]c(=S)n2C(C)c2ccccc2)cs1 (centres undefined) | 58% | 4% | -41% | -15% | -20% | 22µM*
COc1ccc(-c2cc3ncc(-c4ccccc4)c(N)n3n2)cc1 | -4% | -26% | -6% | ? | ? | 16µM*
Cc1ccc(Nc2cc(C)nn2-c2nc(C)cc(C)n2)cc1 | -11% | ? | 5% | ? | -7% | 2%
O=C(CN1Cc2ccccc2OC(c2ccccc2F)C1)NC(c1ccccn1)C(F)(F)F (centres undefined) | . | . | . | -3% | -12% | .
O=C(NN1C(=O)/C(=C/C=C/c2ccco2)SC1=S)c1ccncc1 | 5.6µM* | 7% | -23% | 18% | -10% | -9%
COc1ccc(C(=O)NCC2Cc3cc(C)cc(-c4nc5ccccc5s4)c3O2)c(OC)c1OC (centres undefined) | . | . | . | -10% | i | .
COc1ccc(C(=O)Nc2ccc(C)cn2)c(OC)c1 | -6% | ? | -18% | -13% | 31% | 14µM*
COc1cc([N+](=O)[O-])c2ncsc2c1 | -12% | 0% | 8% | -9% | -14% | -2%
CCCCCc1cc(=O)oc2c(C(CCN3CCCC3)c3cc(OC)c(OC)c(OC)c3)c(OC)cc(OC)c12 (centres undefined) | -8% | 15% | 1% | 16µM* | 14µM* | 7%
SMILES | AMA1 RON2 block | RE007 growth inh | TbPYK inhibitor | VACV Venus inh | VACV mCherry inh | LmPK inhibitor
Cc1cc(C)nc(-n2ncc3c2CC(c2cccc(Cl)c2)CC3=O)n1 (centres undefined) | 20% | -1% | -1% | ? | 10µM* | 7%
Fc1ccccc1-c1nc(-c2ccncc2)no1 | -1% | ? | -15% | . | . | ?
COc1ccc2[nH]c3c(c2c1)CCN1C(=O)C(CC(=O)NC/C=C(\C)CCC=C(C)C)C[C@H](C(=O)N2CCOCC2)[C@@]31CCC1CCCC1 (some centres undefined) | 15% | 8% | 2% | ? | 10µM* | .
O=C(CCS(=O)(=O)c1ccccc1)Nc1nc(-c2ccc(F)cc2)cs1 | 3% | -7% | -5% | ? | 13µM* | 6%
CCN1CCN(Cc2ccc(NC(=O)c3cc(NC(=O)c4cnnc5ccccc45)cc(OC)c3)cc2C(F)(F)F)CC1 | -25% | -1% | 0% | 10µM* | ? | 2%
COc1cc2c(cc1OC)C1O[C@](CCCCN3C(=O)c4ccccc4C3=O)(C2)Oc2c1c(=O)oc1ccc(F)cc21 | . | . | . | . | . | 5%[11.5 µM]
O=C1CC(N2CCC(O)(c3ccc(Br)cc3)CC2)C(=O)N1c1ccc(Cl)cc1 (centres undefined) | -16% | 10µM* | -1% | -13% | -11% | 1%
CCCCCC(O)CCc1n[nH]c(=S)n1-c1ccccc1 (centres undefined) | 90% | 0% | 4.5µM* | -5% | -13% | ?
Cc1ncc2c(c1CNC(=O)c1ccccc1F)CCN(C(=O)c1[nH]c3ccc(Cl)cc3c1C)C2 | . | . | . | -3% | 1% | .
O=S(=O)(O)OCC1OC(COS(=O)(=O)O)(C2(OS(=O)(=O)O)OC(CO)C(OS(=O)(=O)O)C(OS(=O)(=O)O)C2OS(=O)(=O)O)C(OS(=O)(=O)O)C1OS(=O)(=O)O (centres undefined) | . | . | -3% | . | . | .
O=C(Nc1cccc(C(F)(F)F)c1)Nc1ccc(N2CCCC2)c(S(=O)(=O)Nc2ccccc2Cl)c1 | -20% | 2% | -4% | 11µM* | 11µM* | 3%
COCC(=O)Nc1cc(C(=O)N2CCCC2c2nccs2)c2c(c1)nc(-c1ccncc1)n2C (centres undefined) | . | . | . | -4% | -12% | .
O=S(=O)(c1ccccc1)N(CC(O)Cn1c2ccccc2c2ccccc21)c1ccccc1 (centres undefined) | -5% | -9% | 3% | 10µM* | . | 3%
Clc1ccc(SCc2cc(N3CCOCC3)nc(-c3ccccn3)n2)cc1 | 65% | -2% | 1% | ? | 7.9µM* | 1%
COc1cc(CNC(=O)c2cnn(-c3ncc4c(n3)-c3ccccc3CC4)c2C)cc(OC)c1OC | . | . | . | -28% | ? | .
CCC1CN(CC(=O)NC(c2ccccn2)C(F)(F)F)Cc2cc(OC)ccc2O1 (centres undefined) | . | . | . | 4% | -12% | .
NC(=S)NN=Cc1nccc2c(C(F)(F)C(F)(F)C(F)(F)F)cccc12 | 125% | ? | 3% | 1µM* | 0.32µM* | .
COc1ccccc1C(=O)NCCC(=O)Nc1nc2ccccc2[nH]1 | 8% | -6% | -3% | ? | -14% | .
N#Cc1ccc(-c2csc(NNC(=O)c3ccccc3)n2)cc1 | 82% | 209% | -3% | 12% | ? | 2%
CN(C)c1ccc(N=Nc2ccnc3ccccc23)cc1 | . | . | . | -12% | i | .

High-throughput results as filed in PubChem BioAssay.
